# Measurements: the supplement of paper PMC12669032
# Where “and” joins values, the source holds several entries; their conditions need not be identical. Identical values can stand only once.
# Tested on: Lactobacillus gasseri
# Assay: growth AUC relative to DMSO control (median of replicates) (fraction); higher = more growth (less inhibition), active = hit call of the paper
# Conditions: 20 µM; 24 h;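 active = AUC reduced over 20% with Padj below 0.05 in at least 2 of 3 replicates; inactive = otherwise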
# How it was run: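 Hourly OD600 readings over 24 h tracked anaerobic gut bacterial monocultures grown at 37 °C in mGAM from OD600 0.05 with 20 µM compound (1% DMSO). After the minimum OD was set to 0, area under the growth curve was normalised to the plate median of solvent-only wells, or to row and column medians on the industrial chemical plate. Values are medians of three biological replicates grown on separate days.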
row,Structure (SMILES),growth AUC
1,COP(N)(=O)SC (centres undefined),0.836 (inactive)
2,COc1cc(OC)n2nc(S(=O)(=O)Nc3c(Cl)ccc(C)c3Cl)nc2n1,1.09 (inactive)
3,CC(C)N(C(=O)SCC(Cl)=C(Cl)Cl)C(C)C,0.948 (inactive)
4,O=S(=O)(c1ccc(O)cc1)c1ccc(O)cc1,0.963 (inactive)
5,CN(C)NC(=O)CCC(=O)O,1.01 (inactive)
6,CCN(CC)c1nc(C)cc(OP(=S)(OC)OC)n1,0.984 (inactive)
7,Clc1cccc(Cl)c1Cl,1.02 (inactive)
8,CCN(CC)C(=S)[S-].O.O.O.[Na+],1.01 (inactive)
9,C#CCC1=C(C)C(OC(=O)C2C(C=C(C)C)C2(C)C)CC1=O (centres undefined),0.998 (inactive)
10,CCOc1ccccc1OS(=O)(=O)NC(=O)Nc1nc(OC)cc(OC)n1,1.11 (inactive)
11,CNC(=O)Oc1cc(C)cc(C(C)C)c1,0.889 (inactive)
12,CCCCN(CC)c1c([N+](=O)[O-])cc(C(F)(F)F)cc1[N+](=O)[O-],1 (inactive)
13,O=C(O)CCl,1.03 (inactive)
14,CC[C@H](C)[C@H]1O[C@]2(C=C[C@@H]1C)C[C@@H]1C[C@@H](C/C=C(\C)[C@@H](O[C@H]3C[C@H](OC)[C@@H](O[C@H]4C[C@H](OC)[C@@H](NC)[C@H](C)O4)[C@H](C)O3)[C@@H](C)/C=C/C=C3\CO[C@@H]4[C@H](O)C(C)=C[C@@H](C(=O)O1)[C@]34O)O2.O=C(O)c1ccccc1,0.714 (active)
15,CON(C)C(=O)Nc1ccc(Cl)c(Cl)c1,1.01 (inactive)
16,CCCCOC(=O)[C@@H](C)Oc1ccc(Oc2ccc(C#N)cc2F)cc1,0.87 (inactive)
17,Clc1cc(Cl)c(Cl)c(Cl)c1,0.918 (inactive)
18,CN(C)C(=O)Nc1cccc(C(F)(F)F)c1,1.05 (inactive)
19,CN(C)C(=O)Nc1cccc(OC(=O)NC(C)(C)C)c1,0.934 (inactive)
20,CCOP(=O)(NC(C)C)Oc1ccc(SC)c(C)c1 (centres undefined),0.895 (inactive)

row,Structure (SMILES),growth AUC
1,ClCC(Br)CBr (centres undefined),0.916 (inactive)
2,O=[N+]([O-])c1c(Cl)c(Cl)cc(Cl)c1Cl,1.14 (inactive)
3,CCS(=O)c1c(C#N)nn(-c2c(Cl)cc(C(F)(F)F)cc2Cl)c1N (centres undefined),0.909 (inactive)
4,CNC(=O)Oc1cccc2c1OC(C)(C)C2O (centres undefined),0.862 (inactive)
5,CCOP(=O)(SC(C)CC)N1CCSC1=O (centres undefined),0.997 (inactive)
6,CCOP(=O)(OCC)ON1C(=O)c2cccc3cccc(c23)C1=O,0.954 (inactive)
7,O=C(O)C(F)(F)C(F)(F)C(F)(F)C(F)(F)C(F)(F)C(F)(F)F,1.03 (inactive)
8,O=S1OC[C@@H]2[C@H](CO1)[C@]1(Cl)C(Cl)=C(Cl)[C@@]2(Cl)C1(Cl)Cl (some centres undefined),0.974 (inactive) and 0.906 (inactive)
9,O=C(O)c1ccccc1C(=O)Nc1cccc2ccccc12,0.979 (inactive)
10,CCCCN(CCCC)SN(C)C(=O)Oc1cccc2c1OC(C)(C)C2,0.884 (inactive)
11,C[n+]1ccc(-c2cc[n+](C)cc2)cc1.O.[Cl-].[Cl-],1.05 (inactive)
12,CCC(C)(CC)c1cc(NC(=O)c2c(OC)cccc2OC)on1,0.932 (inactive)
13,CNC(=O)Oc1cc(C)c(SC)c(C)c1,0.883 (inactive)
14,COC(=O)C(C)(Cl)Cl,1.18 (inactive)
15,Cc1cc(Cl)ccc1N=CN(C)C,1.04 (inactive)
16,Nc1cc(Cl)cc(Cl)c1,0.944 (inactive)
17,CCCCCCCCCc1ccc(O)cc1,0.904 (inactive)
18,COc1c(Cl)ccc(Cl)c1Cl,0.879 (inactive)
19,CC(C)(C)c1cc([N+](=O)[O-])cc([N+](=O)[O-])c1O,0.852 (inactive)
